Assay [1] in a line: NCI Yeast Anticancer Drug Screen. Data for the rad50 strain (AID 155).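 Also: 0% = growth of vehicle-only cultures of the same strain.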 The settings on record: S. cerevisiae rad50 strain growth inhibition, active compounds read high. In short, it runs like this:
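Compounds were tested on a yeast strain with an engineered DNA damage repair alteration; the reported value is growth inhibition normalised to vehicle treatment.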

Assay [2] can be described thus: NCI Yeast Anticancer Drug Screen. Data for the mec2-1 strain (AID 157). Particulars: S. cerevisiae mec2-1 strain, active compounds read high. In short, it runs like this: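 Each compound was tested on mec2-1 yeast, a strain altered in DNA damage repair or cell cycle control. Growth inhibition is reported relative to vehicle.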
A short description of assay [3]: NCI Yeast Anticancer Drug Screen. Data for the sgs1 mgt1 strain (AID 161).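 Also: 0% = growth of cultures given vehicle only.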 The settings on record: S. cerevisiae sgs1 mgt1 strain, active compounds read high. An outline of the steps: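 Genetically altered yeast, compound exposure, growth inhibition relative to vehicle.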
Assay [4] can be described thus: NCI Yeast Anticancer Drug Screen. Data for the cln2 rad14 strain (AID 165).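 Also: 0% = growth equal to vehicle treated cultures.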 Particulars: S. cerevisiae cln2 rad14 strain, active compounds read high. An outline of the steps:
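Test compounds were added to cln2 rad14 yeast cultures; inhibition of growth was then determined by comparison with vehicle treatment.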

Assay [5] in a line: NCI Yeast Anticancer Drug Screen. Data for the bub3 strain (AID 167). The settings on record: S. cerevisiae bub3 mutant strain, active compounds read high. In short, it runs like this:
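Growth of a checkpoint-deficient yeast mutant is measured after compound exposure. Values represent inhibition relative to vehicle.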

Assay [6] can be described thus: NCI Yeast Anticancer Drug Screen. Data for the mlh1 rad18 strain (AID 175). The settings on record: S. cerevisiae mlh1 rad18 strain growth inhibition, active compounds read high. In short, it runs like this:
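Inhibition values reflect reduced growth of mutant yeast versus vehicle-treated controls following compound exposure; the mutations affect DNA damage repair.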

Setting [7] is: at 5.0 µM (retest, dose inferred, filed as 0.5).
Where [8] appears, read: at 50.0 µM (retest, dose inferred, filed as 5.0).

The structures appear in SMILES notation. Compounds without any hit were thinned out: in the full panel of roughly 79,000, 15% have a hit. A number with no mark means an inactive call. Activity calls are given as the source filed them. Rule as the data show it: active = growth inhibition above about 70%; inactive = the rest.

As for `CCCCCCCCCCCCCCCCCCOC(=O)Nc1ccc(C)c(NC(=O)OCCCCCCCCCCCCCCCCCC)c1`, the growth inhibition in assay [1] (setting [7]) was -11%; in assay [1] (setting [8]) it was -18%; in assay [1] (at 50.0 µM), 70.2% (active); in assay [2] (setting [7]) it was 6%; in assay [2] (setting [8]), -1%; in assay [2] (at 50.0 µM), 60.9%. The growth inhibition is -6% in assay [3] (setting [7]); -11% in assay [3] (setting [8]); 59.8% in assay [3] (at 50.0 µM); 0% in assay [4] (setting [7]); -19% in assay [4] (setting [8]); 26.4% in assay [4] (at 50.0 µM). Also, the growth inhibition in assay [5] (setting [7]) is -3%; in assay [5] (setting [8]) it was -3%; in assay [5] (at 50.0 µM), 83.6% (active); in assay [6] (setting [7]) it was -11%; in assay [6] (setting [8]), -9%; in assay [6] (at 50.0 µM) it was 79.2% (active).

Regarding `Cc1c[nH]c2c(O)cc3c(c12)[C@H](CCl)CN3C(=O)c1cc2cc(NC(=O)Nc3ccc4[nH]c(C(=O)N5C[C@@H](CCl)c6c5cc(O)c5[nH]cc(C)c65)cc4c3)ccc2[nH]1`, the growth inhibition in assay [1] (setting [7]) was 38%; in assay [1] (setting [8]), 70% (active); in assay [1] (at 50.0 µM), 17.4%; in assay [2] (setting [7]) it was 30%; in assay [2] (setting [8]) it was 63%; in assay [2] (at 50.0 µM) it was 33.6%. Further, the growth inhibition in assay [3] (setting [7]) is 33%; in assay [3] (setting [8]) it was 64%; in assay [3] (at 50.0 µM), -12.9%; in assay [4] (setting [7]), 14%; in assay [4] (setting [8]), 34%; in assay [4] (at 50.0 µM), -3.3%. Moreover, the growth inhibition in assay [5] (setting [7]) was 34%; in assay [5] (setting [8]), 56%; in assay [5] (at 50.0 µM) it was -0.05%; in assay [6] (setting [7]) it was 78% (active); in assay [6] (setting [8]) it was 86% (active); in assay [6] (at 50.0 µM) it was 3.2%.

Turning to `O=[N+]([O-])c1ccc(N2N=NC(CN3CCOCC3)C2N2CCOCC2)cc1` (configuration not stated), the growth inhibition is 5% in assay [1] (setting [7]); 42% in assay [1] (setting [8]); 77.5% (active) in assay [1] (at 50.0 µM); 0% in assay [2] (setting [7]); 23% in assay [2] (setting [8]); 47.3% in assay [2] (at 50.0 µM). In addition, the growth inhibition in assay [3] (setting [7]) is 1%; in assay [3] (setting [8]), 56%; in assay [3] (at 50.0 µM), 47.5%; in assay [4] (setting [7]) it was 0%; in assay [4] (setting [8]) it was 28%; in assay [4] (at 50.0 µM), 24.5%. Moreover, the growth inhibition was 2% in assay [5] (setting [7]); 32% in assay [5] (setting [8]); 7.85% in assay [5] (at 50.0 µM); 3% in assay [6] (setting [7]); 47% in assay [6] (setting [8]); 60.1% in assay [6] (at 50.0 µM).

For the compound `OCC(c1ccccc1)[P+](c1ccccc1)(c1ccccc1)c1ccccc1` (configuration not stated), the growth inhibition is 2% in assay [1] (setting [7]); 34% in assay [1] (setting [8]); 79.2% (active) in assay [1] (at 50.0 µM); -8% in assay [2] (setting [7]); 45% in assay [2] (setting [8]); 49.9% in assay [2] (at 50.0 µM). For the same compound, the growth inhibition in assay [3] (setting [7]) was -9%; in assay [3] (setting [8]), 0%; in assay [3] (at 50.0 µM) it was 74.3% (active); in assay [4] (setting [7]) it was -42%; in assay [4] (setting [8]), -1%; in assay [4] (at 50.0 µM), 31.9%. Further, the growth inhibition is 0% in assay [5] (setting [7]); 13% in assay [5] (setting [8]); 26.3% in assay [5] (at 50.0 µM); -14% in assay [6] (setting [7]); 5% in assay [6] (setting [8]); 59.6% in assay [6] (at 50.0 µM).

As for `O=C(Nc1nnc(-c2ccccc2)s1)c1cc(=O)c2cc(Cl)ccc2o1`, the growth inhibition was -3% in assay [1] (setting [7]); 45% in assay [1] (setting [8]); 99.3% (active) in assay [1] (at 50.0 µM); 0% in assay [2] (setting [7]); 58% in assay [2] (setting [8]); 99.7% (active) in assay [2] (at 50.0 µM). Besides, the growth inhibition in assay [3] (setting [7]) was -3%; in assay [3] (setting [8]), 78% (active); in assay [3] (at 50.0 µM), 99.5% (active); in assay [4] (setting [7]), 6%; in assay [4] (setting [8]) it was 62%; in assay [4] (at 50.0 µM) it was 98.8% (active). In addition, the growth inhibition was 4% in assay [5] (setting [7]); 77% (active) in assay [5] (setting [8]); 99.4% (active) in assay [5] (at 50.0 µM); 2% in assay [6] (setting [7]); 71% (active) in assay [6] (setting [8]); 98.9% (active) in assay [6] (at 50.0 µM).

On to `CCCCCCCCCCCCCCCCOCC(Cl)COP(=O)(O)OP(=O)(O)OCC1OC(n2cc(C)c(=O)[nH]c2=O)CC1O` (configuration not stated), for which the growth inhibition was 27% in assay [1] (setting [7]); 99% (active) in assay [1] (setting [8]); 86% (active) in assay [1] (at 50.0 µM); 30% in assay [2] (setting [7]); 94% (active) in assay [2] (setting [8]); 59.6% in assay [2] (at 50.0 µM). The growth inhibition is 90% (active) in assay [3] (setting [7]); 99% (active) in assay [3] (setting [8]); 93% (active) in assay [3] (at 50.0 µM); 22% in assay [4] (setting [7]); 85% (active) in assay [4] (setting [8]); 63.1% in assay [4] (at 50.0 µM). The growth inhibition in assay [5] (setting [7]) is 50%; in assay [5] (setting [8]), 97% (active); in assay [5] (at 50.0 µM), 79.5% (active); in assay [6] (setting [7]), 67%; in assay [6] (setting [8]) it was 97% (active); in assay [6] (at 50.0 µM), 84.7% (active).

With `COC1CCC2(C)C(=CCC3C4CC(OC(C)=O)CC4(C)CCC32)C1` (configuration not stated), the growth inhibition in assay [1] (setting [7]) was 0%; in assay [1] (setting [8]), 5%; in assay [1] (at 50.0 µM) it was 5.25%; in assay [2] (setting [7]) it was -2%; in assay [2] (setting [8]), 5%; in assay [2] (at 50.0 µM) it was 0.45%. The growth inhibition in assay [3] (setting [7]) is 2%; in assay [3] (setting [8]) it was 3%; in assay [3] (at 50.0 µM) it was -4.15%; in assay [4] (setting [7]) it was -1%; in assay [4] (setting [8]) it was 4%; in assay [4] (at 50.0 µM), 9.5%. The growth inhibition was 0% in assay [5] (setting [7]); 6% in assay [5] (setting [8]); -7.3% in assay [5] (at 50.0 µM); 2% in assay [6] (setting [7]); 9% in assay [6] (setting [8]); -4.2% in assay [6] (at 50.0 µM).

`CCCCCc1[nH]nc(C(=O)OC)c1N=NN1CCOCC1`: the growth inhibition was 43% in assay [1] (setting [7]); 98% (active) in assay [1] (setting [8]); 99.2% (active) in assay [1] (at 50.0 µM); 91% (active) in assay [2] (setting [7]); 99% (active) in assay [2] (setting [8]); 99.6% (active) in assay [2] (at 50.0 µM). In addition, the growth inhibition in assay [3] (setting [7]) was 62%; in assay [3] (setting [8]) it was 99% (active); in assay [3] (at 50.0 µM) it was 99.5% (active); in assay [4] (setting [7]), 68%; in assay [4] (setting [8]), 99% (active); in assay [4] (at 50.0 µM), 99.5% (active). Further, the growth inhibition in assay [5] (setting [7]) was 81% (active); in assay [5] (setting [8]) it was 99% (active); in assay [5] (at 50.0 µM) it was 99.4% (active); in assay [6] (setting [7]), 89% (active); in assay [6] (setting [8]) it was 99% (active); in assay [6] (at 50.0 µM) it was 99.5% (active).

For the compound `CC(=O)C(C(C)=O)C1C=CC=CC=C1`, the growth inhibition in assay [1] (setting [7]) was -149%; in assay [1] (setting [8]), 93% (active); in assay [1] (at 50.0 µM), 97% (active); in assay [2] (setting [7]), -42%; in assay [2] (setting [8]), 87% (active); in assay [2] (at 50.0 µM) it was 92.5% (active). The growth inhibition in assay [3] (setting [7]) is -59%; in assay [3] (setting [8]) it was 90% (active); in assay [3] (at 50.0 µM) it was 91.8% (active); in assay [4] (setting [7]), -59%; in assay [4] (setting [8]), 77% (active); in assay [4] (at 50.0 µM) it was 80% (active). In addition, the growth inhibition in assay [5] (setting [7]) was -73%; in assay [5] (setting [8]) it was 86% (active); in assay [5] (at 50.0 µM), 92.5% (active); in assay [6] (setting [7]), -139%; in assay [6] (setting [8]), 92% (active); in assay [6] (at 50.0 µM), 96.9% (active).

The values above are taken from PubChem BioAssay (NCI).
